PfM18AAP inh – PfM18AAP enzyme inhibition; 290,000 tested, 1.2% active; AID 1822; recombinant PfM18AAP, H-Glu-NHMec fluorogenic cleavage; inhibition, % at 7.35 µM;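 active = inhibition above the campaign mean inhibition over all tested compounds plus 3 SD, cut at about 28% in these data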;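 note: 0% = plate median of test compound wells and 100% = 2 mM ZnCl2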
A3G deaminase – blocks human APOBEC3G single-stranded DNA deamination. Q9HC16. recombinant A3G, ssDNA deamination FAM/TAMRA fluorescence. 330,000 tested, 0.28% active. AID 493012. inhibition, % at 20 µM;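 active = inhibition of at least 40% at 20 µM, with no more than 30% in the related APOBEC3A deaminase screen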;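 note: plate controls were DMSO wells with A3G for no effect and wells lacking A3G enzyme for full effect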
Target sequence (Q9HC16 whole entry, looked up): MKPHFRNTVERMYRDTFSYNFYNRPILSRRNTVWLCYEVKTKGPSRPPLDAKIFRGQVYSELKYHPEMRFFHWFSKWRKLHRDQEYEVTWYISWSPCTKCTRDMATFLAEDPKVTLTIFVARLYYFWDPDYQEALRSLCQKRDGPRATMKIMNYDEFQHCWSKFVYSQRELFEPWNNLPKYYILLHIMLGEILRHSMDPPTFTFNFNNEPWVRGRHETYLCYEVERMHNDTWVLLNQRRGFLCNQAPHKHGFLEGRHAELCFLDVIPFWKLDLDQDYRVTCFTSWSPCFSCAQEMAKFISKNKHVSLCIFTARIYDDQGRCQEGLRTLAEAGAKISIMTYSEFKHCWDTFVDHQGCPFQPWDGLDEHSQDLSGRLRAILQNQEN
CendR NRP1 mod – alters CendR peptide binding to human NRP-1; inhibition, % at 25 µM; O14786; 360,000 tested, 0.85% active; FAM-RPARPAR peptide binding to NRP-1, fluorescence polarization;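 active = inhibition or corrected inhibition above about 18%, plus a signal ratio from 0.5 to 1.5, limit read from the data, passing the limit was not always enough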
ALR inh – blocks human ALR sulfhydryl oxidase activity; 290,000 tested, 3.8% active; purified ALR, DTT oxidation, H2O2 HRP-luminol luminescence; AID 485317; P55789; inhibition, % (test concentration not listed);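 active = mean replicate inhibition above about 79%, with every replicate also reaching it, limit read from the data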
APOBEC3A inh – inhibitors of human APOBEC3A DNA deaminase; 330,000 tested, 0.41% active; P31941; recombinant A3A, FAM/TAMRA ssDNA deamination fluorescence; inhibition, % at 20 µM;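 active = at least 40% inhibition at 20 µM here, with at most 30% in a related deaminase screen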;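 note: plate controls were A3A with DMSO for no effect and wells lacking A3A enzyme for full effect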
Target sequence (P31941 whole entry, looked up): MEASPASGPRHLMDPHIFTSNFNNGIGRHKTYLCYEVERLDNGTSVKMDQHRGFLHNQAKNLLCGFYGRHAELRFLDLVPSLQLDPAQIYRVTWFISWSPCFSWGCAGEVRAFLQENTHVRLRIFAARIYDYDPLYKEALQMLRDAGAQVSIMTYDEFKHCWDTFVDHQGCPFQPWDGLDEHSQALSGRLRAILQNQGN
Yeast superoxide – lowers age-related superoxide in aged yeast cells | superoxide response (% of plate mean), % at 10 µM | 330,000 tested, 0.18% active | S. cerevisiae aged cells, superoxide DHE fluorescence; stronger effect = lower value;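 active = superoxide response under a set limit, about three screen SD below normal, cut at about 65% in these data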;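 note: yeast aged for seven days with compound at 30 °C before DHE staining; 100% = average MFI of all compound-treated wells on the plate with controls excluded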
An asterisk follows results filed as active; · = not tested or not shown. Compounds with a hit are over-represented: about 5.2% of the library has one in this group of screens.

SMILES | PfM18AAP inh | A3G deaminase | CendR NRP1 mod | ALR inh | APOBEC3A inh | Yeast superoxide
O=C(COc1ccc2ccccc2c1)N/N=C/c1ccccn1 | 3 | -8 | 37* | -14 | 0 | 92
Cc1oc(-c2ccc(Cl)cc2)nc1CS(=O)CC(=O)NC(C)c1ccccc1 (stereo not drawn) | -13 | -10 | -6 | 98* | -6 | 128
O=C(NNC(=S)NC(=O)c1ccccc1[N+](=O)[O-])c1ccc(Cl)cc1Cl | -5 | -4 | 0 | 31 | -1 | 110
Cc1cc2nc(SCCOC(=O)Nc3ccc(Cl)cc3)nc(C)c2cc1C | -14 | -3 | 0 | -17 | -1 | 97
O=C(NNC(=S)NC(=O)c1ccc(Br)cc1)c1cccc([N+](=O)[O-])c1 | -2 | -8 | -10 | 99* | -3 | 110
Cc1c(CC(=O)O)c(=O)oc2cc3occ(-c4ccccc4)c3cc12 | 0 | -6 | 44* | 1 | -2 | 96
Cc1ccc(-c2n[nH]c(=S)n2/N=C/c2c(C)[nH]n(-c3ccccc3)c2=O)cc1 | 21 | 31 | -6 | 98* | -3 | 93
Nc1nc2ccc(C(=O)Nc3ccccc3)cc2s1 | 1 | -3 | 3 | 98* | -2 | 94
CCNc1nc(NCC)nc(N/N=C/c2ccc(N(C)C)cc2)n1 | 7 | -10 | 0 | 99* | -5 | 78
N#Cc1c(NC(NC(=O)c2ccco2)C(=O)c2ccccc2)sc2c1CCCC2 (stereo not drawn) | 22 | 13 | -26 | 2 | 1 | 88
Cc1ccn(Cc2n[nH]c(=S)n2Cc2ccccc2)n1 | 5 | 24 | 2 | 91* | -7 | 88
O=C(c1ccc(-c2ccc([N+](=O)[O-])cc2)o1)N1CCCCC1 | 19 | -1 | 0 | 1 | -1 | 82
O=S(=O)(Nc1cccc2c1CCCC2)c1ccc(Cl)cc1 | 0 | -2 | -2 | 84* | 2 | 88
O=C(CNC(=O)c1ccco1)OCc1cccc(Cl)c1 | 6 | -6 | 5 | -3 | -1 | 98
COc1ccc(CCNC(=O)c2nnn(CC(=O)Nc3ccccc3C)c2N)cc1OC | -2 | -2 | 28* | 6 | -1 | 126
C/C(=N\Nc1nc(C(C)(C)C)cs1)c1ccc(O)cc1 | 1 | -3 | -12 | · | -7 | 93
COc1ccc(-c2noc(CSc3nc(N)c(-c4ccccc4)c(=O)[nH]3)n2)cc1OC | -4 | -4 | 4 | 100* | -5 | 102
O=C(Nc1cccc(F)c1)NC1(C(=O)N2CCOCC2)CCCCC1 | 0 | -8 | 1 | 4 | -2 | 97
NC(=O)C(c1ccc(Cl)cc1)c1ncc(C(F)(F)F)cc1Cl (stereo not drawn) | -17 | 0 | 11 | -8 | 0 | 90
O=[N+]([O-])c1ccc(N2CCN(CC3CCCCC3)CC2)cc1 | 4 | -9 | 0 | -1 | -9 | 98
CCCCCc1ccc(CC(=O)O)cc1 | 8 | -7 | 38* | -9 | -2 | 116
COc1cc(C2C(C#N)=C(N)Oc3cc(O)ccc32)cc2c1OCO2 (stereo not drawn) | 7 | -4 | -5 | 61 | -2 | 98
O=C(CCN1CCN(c2ccccc2)CC1)NNC(=O)c1cccc2ccccc12 | -6 | -7 | -8 | 99* | -1 | 97
Nc1cc2c(cc1Br)-c1ccccc1C2=NO | · | · | -11 | · | · | ·
O=C(CSc1ccccn1)c1ccc(F)cc1 | 9 | -5 | -2 | 9 | -5 | 103
SMILES | PfM18AAP inh | A3G deaminase | CendR NRP1 mod | ALR inh | APOBEC3A inh | Yeast superoxide
Cc1ccc2nc(SCC(=O)Nc3cccnc3Cl)[nH]c2c1 | · | -3 | 13 | 88* | -2 | 78
COc1cccc(S(=O)(=O)N(C)C[C@@H]2OCc3cnnn3CCCC(=O)N([C@@H](C)CO)C[C@H]2C)c1 | · | · | 1 | · | · | ·
CC(=O)C1=C(c2cccc([N+](=O)[O-])c2)N(C(C)=O)n2c(C)nnc2S1 | 24 | -6 | -13 | 98* | -5 | 136
COc1ccc(N2CCN(C(=O)c3cccnc3SCc3cccc(Br)c3)CC2)cc1 | -10 | -7 | 15 | 18 | 0 | 107
Cc1ccc(C(=O)N[C@H](C(=O)OCc2cc(=O)n3c(n2)sc2ccccc23)C(C)C)cc1 | 3 | 9 | -5 | · | 19 | 108
Cc1ccc(NC(=O)CC2SC(=O)N(c3ccccc3)C2=O)cc1 (stereo not drawn) | -8 | -1 | 8 | 98* | -3 | 107
COc1ccc(N2CCN(CC(=O)Nc3cccc(S(=O)(=O)N4CCOCC4)c3)CC2)cc1 | 6 | -6 | -2 | 78* | -4 | 90
COCc1nnc(NC(=O)c2cccc(NC(=O)C(C)C)c2)s1 | 2 | 12 | -9 | 0 | 5 | 91
C[C@@H]1CN([C@H](C)CO)C(=O)CCCn2cc(nn2)CO[C@H]1CN(C)C(=O)Nc1ccccc1C(F)(F)F | · | · | -6 | · | · | ·
CN1CCN(C2CN(Cc3ccc([N+](=O)[O-])cc3)S(=O)(=O)C2)CC1 (stereo not drawn) | · | · | -8 | · | · | ·
Cc1c(C(=O)NNC(=O)c2cccnc2)cccc1[N+](=O)[O-] | · | -6 | 9 | 0 | -3 | 97
COc1ccc(C2/C(=C(/O)c3ccc4c(c3)CC(C)O4)C(=O)C(=O)N2CCN2CCOCC2)cc1 (stereo not drawn) | 9 | -2 | -16 | 6 | 1 | 93
COc1ccc(C(=O)N2CCN=C2SCc2cccnc2)cc1OC | 4 | -4 | -5 | 100* | 0 | 101
COc1ccc(-c2nc3ncccn3c2Nc2ccc3c(c2)OCCO3)cc1 | -2 | -4 | 2 | · | 1 | ·
Cc1ccc2nc(SCC(=O)NCc3ccco3)c(C)cc2c1 | -8 | 2 | -1 | 98* | 3 | 99
Nc1nc(N2CCOCC2)n[nH]1 | -1 | -1 | 8 | · | 2 | ·
Cc1ccc(CN2C(=O)CCC2C(=O)NCCCN2CCC(C)CC2)cc1 (stereo not drawn) | 3 | · | 3 | · | · | ·
O=C1CCCC(O)=C1N=Nc1c(Cl)cc(C(F)(F)F)cc1Cl | 28* | -7 | 5 | 1 | 0 | 108
COC(=O)c1ccc(N2NC(=O)/C(=C/c3cc(OC)c(O)c(OC)c3)C2=O)cc1 | 31* | 10 | -146 | 73 | 12 | 100
Cn1c(=O)cc(SCC(=O)Nc2ccc3c(c2)OCO3)c2ccccc21 | -6 | -2 | -10 | -11 | 5 | 94
O=C(c1ccc(S(=O)(=O)N2CCOCC2)cc1)N1CCc2ccccc21 | -2 | -1 | 24* | -8 | 0 | 88
COc1ccc(C(C)=O)cc1COC(=O)CCNS(=O)(=O)c1ccc(C(C)=O)cc1 | 2 | -11 | 44* | 2 | 6 | 89

Bioassay records (PubChem BioAssay)
